Assay results from PubChem BioAssay AID1159580 (chemical genetic matrix, 2015).
In all, about 5,500 compounds went through this assay and about 2,000 (36%) were called active. About 18% were inconclusive and are not listed. Rule as the data show it: active = normalized growth mostly below about 0.91 (no sharp cut-off); inconclusive = no clear call, values can overlap the other calls; inactive = mostly above about 0.92. The list shows a part of the results.

Experiment: chemical genetic growth profiling, strain panel (AID 1159580);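 also: tested at 20 µM; growth read once vehicle control cultures reached saturation at 30 °C; 1 = growth at the plate median or of vehicle wells; lower values mean less growth of the strain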
Conditions: growth OD

Measured: normalized growth

CC(C)Nc1nc(Cl)nc(NC(C)C)n1
inactive: S. cerevisiae deletion strains, locus YJR075W, strain HOC1, active compounds read low 1.01 | S. cerevisiae deletion strains, locus YKL009W, strain mrt4, active compounds read low 1.01 | S. cerevisiae deletion strains, locus YKL068W, active compounds read low 1.01 | S. cerevisiae deletion strains, locus YKL085W, strain MDH1 (second series), active compounds read low 1 | S. cerevisiae deletion strains, locus YKL085W, strain MDH1, active compounds read low 1 | S. cerevisiae deletion strains, locus YKL160W, strain elf1, active compounds read low 1 | S. cerevisiae deletion strains, locus YKL190W, strain CNB1, active compounds read low 1.01 | S. cerevisiae deletion strains, locus YKR001C, strain vps1, active compounds read low 1.01 | S. cerevisiae deletion strains, locus YKR026C, strain gcn3, active compounds read low 0.994 | S. cerevisiae deletion strains, locus YKR091W, strain srl3, active compounds read low 0.998 | S. cerevisiae deletion strains, locus YLL001W, strain dnm1, active compounds read low 1.01 | S. cerevisiae deletion strains, locus YLL026W, active compounds read low 0.991 | S. cerevisiae deletion strains, locus YLL041C, strain sdh2, active compounds read low 1 | S. cerevisiae deletion strains, locus YLR027C, strain aat2, active compounds read low 0.995 | S. cerevisiae deletion strains, locus YLR039C, strain RIC1, active compounds read low 0.995 | S. cerevisiae deletion strains, locus YLR058C, strain SHM2, active compounds read low 1.01 | S. cerevisiae deletion strains, locus YLR102C, strain apc9, active compounds read low 1.02 | S. cerevisiae deletion strains, locus YLR113W, strain HOG1, active compounds read low 1 | S. cerevisiae deletion strains, locus YLR221C, strain rsa3, active compounds read low 0.994 | S. cerevisiae deletion strains, locus YLR258W, strain gsy2, active compounds read low 1 | S. cerevisiae deletion strains, locus YLR262C, strain YPT6 (second series), active compounds read low 0.935 | S. cerevisiae deletion strains, locus YLR262C, strain YPT6, active compounds read low 0.984 | S. cerevisiae deletion strains, locus YLR268W, strain sec22, active compounds read low 0.992 | S. cerevisiae deletion strains, locus YLR320W, strain mms22, active compounds read low 0.995 | S. cerevisiae deletion strains, locus YLR330W, strain CHS5, active compounds read low 1.01 | S. cerevisiae deletion strains, locus YLR342W, strain FKS1 (second series), active compounds read low 1.01 | S. cerevisiae deletion strains, locus YLR342W, strain FKS1, active compounds read low 1.01 | S. cerevisiae deletion strains, locus YLR357W, strain rsc2, active compounds read low 0.95 | S. cerevisiae deletion strains, locus YLR370C, strain arc18, active compounds read low 1 | S. cerevisiae deletion strains, locus YLR371W, strain rom2, active compounds read low 1.01 | S. cerevisiae deletion strains, locus YLR384C, strain iki3, active compounds read low 1 | S. cerevisiae deletion strains, locus YLR418C, strain cdc73, active compounds read low 0.979 | S. cerevisiae deletion strains, locus YML016C, strain PPZ1, active compounds read low 1.01 | S. cerevisiae deletion strains, locus YML032C, strain rad52, active compounds read low 1.01 | S. cerevisiae deletion strains, locus YML120C, strain ndi1, active compounds read low 0.998 | S. cerevisiae deletion strains, locus YML124C, strain tub3, active compounds read low 1.01 | S. cerevisiae deletion strains, locus YMR058W, strain fet3, active compounds read low 1.01 | S. cerevisiae deletion strains, locus YMR078C, strain ctf18, active compounds read low 1.02 | S. cerevisiae deletion strains, locus YMR125W, strain sto1, active compounds read low 0.997 | S. cerevisiae deletion strains, locus YMR129W, active compounds read low 0.994 | S. cerevisiae deletion strains, locus YMR205C, strain PFK2, active compounds read low 0.985 | S. cerevisiae deletion strains, locus YMR223W, strain ubp8, active compounds read low 1.01 | S. cerevisiae deletion strains, locus YMR231W, strain pep5, active compounds read low 0.999 | S. cerevisiae deletion strains, locus YMR263W, strain SAP30, active compounds read low 1.02 | S. cerevisiae deletion strains, locus YMR307W, strain GAS1, active compounds read low 1.02 | S. cerevisiae deletion strains, locus YNL067W, strain RPL9B, active compounds read low 0.999 | S. cerevisiae deletion strains, locus YNL071W, strain lat1, active compounds read low 1 | S. cerevisiae deletion strains, locus YNL128W, strain TEP1, active compounds read low 1 | S. cerevisiae deletion strains, locus YNL153C, strain GIM3, active compounds read low 0.989 | S. cerevisiae deletion strains, locus YNL183C, strain NPR1, active compounds read low 0.935 | S. cerevisiae deletion strains, locus YNL209W, strain ssb2, active compounds read low 0.999 | S. cerevisiae deletion strains, locus YNL233W, strain BNI4, active compounds read low 1.02 | S. cerevisiae deletion strains, locus YNL248C, strain rpa49, active compounds read low 0.982 | S. cerevisiae deletion strains, locus YNL250W, strain rad50, active compounds read low 1.01 | S. cerevisiae deletion strains, locus YNL271C, strain bni1, active compounds read low 1.01 | S. cerevisiae deletion strains, locus YNL298W, strain CLA4, active compounds read low 1.02 | S. cerevisiae deletion strains, locus YNL307C, strain MCK1, active compounds read low 1.02 | S. cerevisiae deletion strains, locus YNL322C, strain KRE1 (second series), active compounds read low 0.992 | S. cerevisiae deletion strains, locus YNL322C, strain KRE1, active compounds read low 1.01 | S. cerevisiae deletion strains, locus YNR049C, strain mso1, active compounds read low 1 | S. cerevisiae deletion strains, locus YNR052C, strain pop2, active compounds read low 1.01 | S. cerevisiae deletion strains, locus YOL006C, strain TOP1, active compounds read low 1.03 | S. cerevisiae deletion strains, locus YOL012C, strain htz1 0.789 | S. cerevisiae deletion strains, locus YOL147C, strain pex11, active compounds read low 1.01 | S. cerevisiae deletion strains, locus YOR001W, strain rrp6, active compounds read low 0.999 | S. cerevisiae deletion strains, locus YOR061W, strain CKA2, active compounds read low 0.998 | S. cerevisiae deletion strains, locus YOR069W, strain VPS5, active compounds read low 1.01 | S. cerevisiae deletion strains, locus YOR070C, strain gyp1, active compounds read low 1.01 | S. cerevisiae deletion strains, locus YOR080W, strain dia2, active compounds read low 0.994 | S. cerevisiae deletion strains, locus YOR083W, strain WHI5, active compounds read low 1 | S. cerevisiae deletion strains, locus YOR106W, strain vam3, active compounds read low 1.01 | S. cerevisiae deletion strains, locus YOR136W, strain idh2, active compounds read low 1.01 | S. cerevisiae deletion strains, locus YOR144C, strain elg1, active compounds read low 1 | S. cerevisiae deletion strains, locus YOR184W, strain ser1, active compounds read low 1.02 | S. cerevisiae deletion strains, locus YOR231W, strain MKK1, active compounds read low 0.978 | S. cerevisiae deletion strains, locus YOR265W, strain rbl2, active compounds read low 1 | S. cerevisiae deletion strains, locus YOR270C, strain vph1, active compounds read low 1.01 | S. cerevisiae deletion strains, locus YOR290C, strain snf2, active compounds read low 1.02 | S. cerevisiae deletion strains, locus YOR316C, strain cot1, active compounds read low 1.01 | S. cerevisiae deletion strains, locus YPL051W, strain arl3, active compounds read low 0.997 | S. cerevisiae deletion strains, locus YPL055C, strain LGE1, active compounds read low 0.983 | S. cerevisiae deletion strains, locus YPL078C, strain atp4, active compounds read low 0.999 | S. cerevisiae deletion strains, locus YPL106C, strain sse1, active compounds read low 1 | S. cerevisiae deletion strains, locus YPL240C, strain hsp82, active compounds read low 1.01 | S. cerevisiae deletion strains, locus YPL241C, strain CIN2, active compounds read low 1 | S. cerevisiae deletion strains, locus YPL256C, strain CLN2, active compounds read low 0.966 | S. cerevisiae deletion strains, locus YPR119W, strain clb2, active compounds read low 1.01 | S. cerevisiae deletion strains, locus YPR141C, strain kar3, active compounds read low 1.02 | S. cerevisiae deletion strains, locus YPR163C, strain tif3, active compounds read low 1 | S. cerevisiae deletion strains, locus YPR167C, strain met16, active compounds read low 1.01 | S. cerevisiae deletion strains, strain wtn01, active compounds read low 1.01 | S. cerevisiae strains, strain wild type, active compounds read low 1
